The text below walks through data of ChEMBL document CHEMBL3988442, “University of Dundee, Small-Polar-MMV Screening Library” (2021).

Common to all, as to design: scale not given: direction of the effect not stated beside the values
For assay [1], the target named is Protein translocase subunit SecA (Escherichia coli (strain K12)) (UniProt P10408). Put plainly: Assay to Identify E. coli SecA ATPase Inhibitors. Format: functional. The note with it: 30 µM.
Assay [2] deals with T1, Ubiquitin-activating enzyme e1, putative (Leishmania donovani (strain BPK282A1)) (UniProt E9BSI1).
T1 sequence (whole entry): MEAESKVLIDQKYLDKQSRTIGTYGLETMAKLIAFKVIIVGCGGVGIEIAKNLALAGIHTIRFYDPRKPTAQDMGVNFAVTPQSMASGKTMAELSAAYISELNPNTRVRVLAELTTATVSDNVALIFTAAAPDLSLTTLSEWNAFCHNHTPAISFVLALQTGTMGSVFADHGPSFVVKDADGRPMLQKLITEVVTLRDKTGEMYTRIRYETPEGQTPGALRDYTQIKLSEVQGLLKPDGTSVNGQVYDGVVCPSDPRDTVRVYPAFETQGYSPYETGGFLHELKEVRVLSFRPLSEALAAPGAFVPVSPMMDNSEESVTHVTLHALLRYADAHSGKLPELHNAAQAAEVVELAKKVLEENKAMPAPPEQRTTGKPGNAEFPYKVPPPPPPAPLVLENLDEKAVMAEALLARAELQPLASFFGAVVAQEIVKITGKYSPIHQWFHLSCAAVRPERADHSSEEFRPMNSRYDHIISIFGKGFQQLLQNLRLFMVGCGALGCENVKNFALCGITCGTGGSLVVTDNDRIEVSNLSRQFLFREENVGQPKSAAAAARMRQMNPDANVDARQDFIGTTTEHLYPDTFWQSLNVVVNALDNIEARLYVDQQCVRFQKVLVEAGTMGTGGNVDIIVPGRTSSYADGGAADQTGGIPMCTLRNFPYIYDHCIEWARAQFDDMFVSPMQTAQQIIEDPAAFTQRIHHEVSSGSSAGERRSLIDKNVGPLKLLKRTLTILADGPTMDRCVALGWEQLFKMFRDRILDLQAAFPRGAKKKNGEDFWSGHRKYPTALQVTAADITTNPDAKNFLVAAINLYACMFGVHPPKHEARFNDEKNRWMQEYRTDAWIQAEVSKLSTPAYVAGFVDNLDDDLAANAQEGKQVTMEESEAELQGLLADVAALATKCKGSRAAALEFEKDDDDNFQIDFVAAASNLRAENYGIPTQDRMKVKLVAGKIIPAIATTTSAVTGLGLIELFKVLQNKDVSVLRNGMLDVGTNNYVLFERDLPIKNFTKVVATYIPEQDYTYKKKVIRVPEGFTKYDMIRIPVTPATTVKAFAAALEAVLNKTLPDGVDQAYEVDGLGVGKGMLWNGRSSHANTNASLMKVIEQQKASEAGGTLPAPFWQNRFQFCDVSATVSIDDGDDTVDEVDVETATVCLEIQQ
Put plainly: Leishmania donovani Ubiquitin Activating Enzyme (LdE1). Format: functional. The settings on record: 30 µM.

The target in assay [3] is AMP-activated protein kinase, AMPK (Homo sapiens) (UniProt P54646+O43741+P54619+Q9UGJ0+Q9Y478+Q13131+Q9UGI9). The assay is described as follows: AMP-dependent Kinase enzyme assay. An in vitro enzyme assay that detects ADP turnover that is directly proportional to AMPK activity. This uses naive AMPK that is activated during the assay with MK-8722. The note with it: 30 µM. Format: functional.

The target in assay [4] is Sialic acid-binding Ig-like lectin 9 (Homo sapiens) (UniProt Q9Y336). Put plainly: Hs-Siglec9 ALPHAscreen SOP 20170721. The note with it: 10 µM. On the technique in general: Bead proximity is the source of the signal in Alpha formats.
Chain of Sialic acid-binding Ig-like lectin 9 (Homo sapiens) (Q9Y336 whole entry): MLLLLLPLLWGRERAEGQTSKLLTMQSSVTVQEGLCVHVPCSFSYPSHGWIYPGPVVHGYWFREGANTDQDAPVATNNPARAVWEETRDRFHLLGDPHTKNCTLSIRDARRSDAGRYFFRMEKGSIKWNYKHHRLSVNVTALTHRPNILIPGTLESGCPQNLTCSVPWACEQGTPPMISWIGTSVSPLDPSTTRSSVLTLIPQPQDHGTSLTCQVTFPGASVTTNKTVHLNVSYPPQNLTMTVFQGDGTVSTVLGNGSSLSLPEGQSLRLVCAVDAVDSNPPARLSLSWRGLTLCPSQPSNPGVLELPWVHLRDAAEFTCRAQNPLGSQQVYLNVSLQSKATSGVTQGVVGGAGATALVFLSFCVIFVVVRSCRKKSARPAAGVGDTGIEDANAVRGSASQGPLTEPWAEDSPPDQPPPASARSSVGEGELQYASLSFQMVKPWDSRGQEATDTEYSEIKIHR
For the next assay, the system named is Trypanosoma cruzi. The assay is described as follows: Trypanosoma cruzi phosphomannomutase and mannose-1-phosphate guanylyltransferase assay. Format: functional. The settings on record: 10 µM.
The target of assay [5] is T2, Arginase-2, mitochondrial (Homo sapiens) (UniProt P78540).
T2 sequence (whole entry): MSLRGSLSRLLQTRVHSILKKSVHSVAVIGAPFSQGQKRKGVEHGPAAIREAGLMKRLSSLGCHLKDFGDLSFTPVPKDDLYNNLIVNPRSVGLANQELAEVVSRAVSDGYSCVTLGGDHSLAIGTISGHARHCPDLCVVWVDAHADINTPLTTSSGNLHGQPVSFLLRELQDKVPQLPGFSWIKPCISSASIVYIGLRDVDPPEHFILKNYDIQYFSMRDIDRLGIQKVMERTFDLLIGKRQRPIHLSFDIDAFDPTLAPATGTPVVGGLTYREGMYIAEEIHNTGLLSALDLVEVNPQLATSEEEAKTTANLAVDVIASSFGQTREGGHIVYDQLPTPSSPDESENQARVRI
Put plainly: in vitro enzyme assay to detect the production of urea directly proportional to the activity of Arginase II. Further: in the data most compounds retested in dose-response had high values. Format: functional.

Assay [6] deals with T3, Proteasome subunit beta (Trypanosoma cruzi) (UniProt O96673).
T3 sequence (whole entry): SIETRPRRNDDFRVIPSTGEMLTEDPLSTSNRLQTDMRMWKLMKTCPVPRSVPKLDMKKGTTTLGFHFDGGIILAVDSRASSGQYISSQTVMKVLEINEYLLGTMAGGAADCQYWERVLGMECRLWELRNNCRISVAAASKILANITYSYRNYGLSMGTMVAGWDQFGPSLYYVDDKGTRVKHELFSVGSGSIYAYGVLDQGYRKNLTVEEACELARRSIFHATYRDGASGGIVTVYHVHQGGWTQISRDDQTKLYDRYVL
The assay is described as follows: Trypanosoma cruzi proteasome chymotrypsin-like activity (TcProtChymo) assay. Further: in the data most compounds retested in dose-response had high values. Format: functional. The settings on record: 9.37 µM.

A further assay is filed under the species Homo sapiens. The assay is described as follows: To identify inhibition of the IFN signalling (Jak-Stat) pathway via expression of an eGFP reporter gene under the control of an IFN-stimulated response element (ISRE) containing MxA promoter. Format: functional. The settings on record: 30 µM. (A reporter such as luciferase makes a cellular process visible.)

Assay [7] addresses T4, Tyrosyl-tRNA synthetase, putative (Trypanosoma cruzi (strain CL Brener)) (UniProt Q4DSP6).
T4 sequence (whole entry): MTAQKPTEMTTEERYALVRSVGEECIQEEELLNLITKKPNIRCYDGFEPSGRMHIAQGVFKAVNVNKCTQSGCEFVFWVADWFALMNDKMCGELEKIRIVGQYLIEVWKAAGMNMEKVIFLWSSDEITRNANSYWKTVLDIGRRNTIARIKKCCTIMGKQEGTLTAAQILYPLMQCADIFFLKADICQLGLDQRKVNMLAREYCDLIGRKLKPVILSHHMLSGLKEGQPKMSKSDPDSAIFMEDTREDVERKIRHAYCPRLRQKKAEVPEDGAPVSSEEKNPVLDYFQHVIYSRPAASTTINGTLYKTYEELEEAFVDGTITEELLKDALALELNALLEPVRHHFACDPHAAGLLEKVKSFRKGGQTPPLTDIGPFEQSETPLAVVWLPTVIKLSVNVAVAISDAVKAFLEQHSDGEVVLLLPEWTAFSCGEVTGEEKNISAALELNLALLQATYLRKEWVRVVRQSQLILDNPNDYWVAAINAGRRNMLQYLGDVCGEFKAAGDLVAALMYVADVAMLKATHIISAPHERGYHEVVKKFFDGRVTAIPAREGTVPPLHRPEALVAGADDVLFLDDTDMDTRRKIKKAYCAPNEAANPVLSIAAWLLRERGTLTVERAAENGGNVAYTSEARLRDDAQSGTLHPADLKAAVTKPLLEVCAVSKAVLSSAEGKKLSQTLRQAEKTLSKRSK
Put plainly: Trypanosoma cruzi tyrosyl tRNA synthetase (TcYRS) _High Tyrosine SOP. Further: in the data most compounds retested in dose-response had high values. Format: functional. The settings on record: 30 µM.

The target of assay [8] is T4, Tyrosyl-tRNA synthetase, putative (Trypanosoma cruzi (strain CL Brener)). Put plainly: Trypanosoma cruzi tyrosyl tRNA synthetase (TcYRS) SOP. Format: functional. The note with it: 30 µM.
The target in assay [9] is Chromo domain-containing protein 1 (Saccharomyces cerevisiae (strain ATCC 204508 / S288c) (Baker's yeast)) (UniProt P32657). Put plainly: ScCHD-1 Enzyme Inhibition Assay. Further: in the data most compounds retested in dose-response had high values. Format: functional. The settings on record: 30 µM.
Chain of Chromo domain-containing protein 1 (Saccharomyces cerevisiae (strain ATCC 204508 / S288c) (Baker's yeast)) (P32657 whole entry, the tested form may be a part): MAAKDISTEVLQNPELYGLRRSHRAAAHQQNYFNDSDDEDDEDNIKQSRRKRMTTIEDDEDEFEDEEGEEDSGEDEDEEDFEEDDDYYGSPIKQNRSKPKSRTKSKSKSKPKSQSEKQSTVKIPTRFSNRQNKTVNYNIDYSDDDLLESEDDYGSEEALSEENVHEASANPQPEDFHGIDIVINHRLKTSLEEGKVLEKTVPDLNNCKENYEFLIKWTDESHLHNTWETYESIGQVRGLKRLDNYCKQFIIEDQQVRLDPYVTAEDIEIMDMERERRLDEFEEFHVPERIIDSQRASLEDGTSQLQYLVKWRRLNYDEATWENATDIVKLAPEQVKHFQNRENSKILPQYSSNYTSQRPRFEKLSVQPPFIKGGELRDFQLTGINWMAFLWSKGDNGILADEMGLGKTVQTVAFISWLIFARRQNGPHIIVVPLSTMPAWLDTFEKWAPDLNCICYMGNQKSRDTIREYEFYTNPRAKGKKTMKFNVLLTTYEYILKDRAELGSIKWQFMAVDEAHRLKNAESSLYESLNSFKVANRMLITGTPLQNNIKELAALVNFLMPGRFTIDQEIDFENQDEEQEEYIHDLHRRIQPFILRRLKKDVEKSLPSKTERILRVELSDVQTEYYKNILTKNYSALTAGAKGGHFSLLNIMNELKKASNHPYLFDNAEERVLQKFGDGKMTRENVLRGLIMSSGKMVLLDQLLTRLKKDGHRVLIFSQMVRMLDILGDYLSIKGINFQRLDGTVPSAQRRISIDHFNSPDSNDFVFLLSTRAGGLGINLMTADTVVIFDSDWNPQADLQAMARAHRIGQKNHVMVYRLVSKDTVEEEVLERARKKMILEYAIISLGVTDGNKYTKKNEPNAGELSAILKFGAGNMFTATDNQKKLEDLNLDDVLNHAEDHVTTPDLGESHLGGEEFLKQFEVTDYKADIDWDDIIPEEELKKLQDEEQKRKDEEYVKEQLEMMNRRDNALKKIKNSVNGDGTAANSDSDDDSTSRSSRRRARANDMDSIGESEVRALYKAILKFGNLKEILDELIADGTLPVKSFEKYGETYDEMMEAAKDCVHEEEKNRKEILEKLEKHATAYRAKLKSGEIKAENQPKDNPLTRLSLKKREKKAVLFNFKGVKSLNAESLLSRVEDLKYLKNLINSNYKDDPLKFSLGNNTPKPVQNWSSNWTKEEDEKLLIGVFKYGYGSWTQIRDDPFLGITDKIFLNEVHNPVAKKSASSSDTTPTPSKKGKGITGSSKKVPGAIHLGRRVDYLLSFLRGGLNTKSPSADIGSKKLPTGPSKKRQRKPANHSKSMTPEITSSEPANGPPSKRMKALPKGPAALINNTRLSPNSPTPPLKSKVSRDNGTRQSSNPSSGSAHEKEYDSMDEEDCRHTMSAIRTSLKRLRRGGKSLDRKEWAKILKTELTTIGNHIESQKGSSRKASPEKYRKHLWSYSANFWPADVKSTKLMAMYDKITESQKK
The test system of the next assay is N/A. The assay is described as follows: Trypanosoma cruzi proteasome luciferase counter-screen. The note with it: 9.37 µM. Format: functional. Background: Counterscreens check selectivity or assay interference.

“And” between values parts separate entries of the source, which are not always exact repeats. Equal entries are not always repeated. For part of these data: Measured potencies and affinities stand elsewhere.

Chain of Protein translocase subunit SecA (Escherichia coli (strain K12)) (P10408 whole entry): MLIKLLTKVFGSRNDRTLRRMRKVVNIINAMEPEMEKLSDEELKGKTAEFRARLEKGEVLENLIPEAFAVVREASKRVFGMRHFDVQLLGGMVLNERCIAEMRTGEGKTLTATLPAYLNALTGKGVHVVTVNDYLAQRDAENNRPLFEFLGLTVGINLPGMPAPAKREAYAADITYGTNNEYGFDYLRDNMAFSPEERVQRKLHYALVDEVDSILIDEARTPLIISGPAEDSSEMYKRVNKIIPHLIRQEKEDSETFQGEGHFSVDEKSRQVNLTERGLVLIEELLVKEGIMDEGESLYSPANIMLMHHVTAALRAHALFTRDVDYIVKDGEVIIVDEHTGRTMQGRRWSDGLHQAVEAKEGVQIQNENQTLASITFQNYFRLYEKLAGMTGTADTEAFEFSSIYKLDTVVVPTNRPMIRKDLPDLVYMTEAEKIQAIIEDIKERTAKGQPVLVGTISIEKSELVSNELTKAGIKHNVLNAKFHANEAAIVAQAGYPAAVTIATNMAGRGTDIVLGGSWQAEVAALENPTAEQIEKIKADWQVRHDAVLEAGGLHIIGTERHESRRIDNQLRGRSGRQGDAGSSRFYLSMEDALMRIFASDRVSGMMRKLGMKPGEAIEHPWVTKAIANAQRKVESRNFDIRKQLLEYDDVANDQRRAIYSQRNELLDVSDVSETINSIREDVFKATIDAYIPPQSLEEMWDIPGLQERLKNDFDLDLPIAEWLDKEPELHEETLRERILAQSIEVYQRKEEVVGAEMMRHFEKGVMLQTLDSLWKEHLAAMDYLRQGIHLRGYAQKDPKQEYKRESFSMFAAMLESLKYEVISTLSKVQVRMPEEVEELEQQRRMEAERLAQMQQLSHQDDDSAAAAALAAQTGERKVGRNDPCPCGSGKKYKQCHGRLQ

`CC1CCN(S(=O)(=O)c2cccn(CC(=O)N3CCOCC3)c2=O)CC1`: the Percent Effect in assay [1] is -2.79%; in assay [2] it was 9.33%; in assay [3], 5.14%; in assay [4] it was 0.129%; with Trypanosoma cruzi, -4.91%; in assay [5] (30 µM), 3.78%. Moreover, the Percent Effect in [5] (33.3 µM) is -3.7%; in [6], 7.02%; in the assay listed under Homo sapiens it was 0.032%; in assay [7], 1.06%; in assay [8] it was 2.56%; in assay [9], -7.85%.

`CCn1c(Nc2ccccc2OC)nc2c(C)nn(C)c2c1=O`: the Percent Effect in [1] was -1.82%; in assay [2] it was 6.67%; in [3], 3.08%; in assay [4], -2.73%; with Trypanosoma cruzi it was -6.88%; in assay [5] (30 µM) it was -9.19%. The Percent Effect is -4.4% in [5] (33.3 µM); 16.3% in [6]; 10.6% in the assay listed under Homo sapiens; 8.47% in assay [7]; 10.3% in [8]; -10.1% in assay [9].

For the compound `CCOCCCn1c(NC(=O)c2scnc2C)nc2ccccc21`, the Percent Effect is -9.29% in [1]; -5.2% in [2]; -17.4% in assay [3]; 23.1% in assay [4]; 11.1% in the assay on Trypanosoma cruzi; 4.27% in [5] (33.3 µM). Besides, the Percent Effect was 92.3% and 90% and 93.7% in assay [6]; 69.6% and 70.1% in the assay on N/A; 68.6% in the assay filed under Homo sapiens; 7.77% in [7]; 21.9% in assay [8]; 72.8% in assay [9].

Take `COc1cccc(-c2nc(C)c(C(=O)N[C@@H](C)C(=O)O)s2)c1`: the Percent Effect in [1] was -0.174%; in assay [2] it was 12%; in assay [3] it was -0.167%; in assay [4], -2.7%; in the assay with Trypanosoma cruzi, -2.36%; in assay [5] (33.3 µM), -12.5%. The Percent Effect in [6] was 77.2% and 81.5% and 84.7%; in the assay with N/A it was 56.5% and 53.9%; in the assay filed under Homo sapiens, 5.55%; in assay [7] it was 9.52%; in [8], 12.8%; in [9], -7.59%.

With `CN(Cc1ccco1)[C@@H]1CN(Cc2ccco2)[C@@H]2CCCO[C@H]12`, the Percent Effect was -1.09% in [1]; 2.67% in [2]; 15.3% in assay [3]; -0.135% in assay [4]; -5.71% in the assay on Trypanosoma cruzi; -2.7% in [5] (30 µM). Besides, the Percent Effect in assay [5] (33.3 µM) was 3.03%; in assay [6], 13.5%; in the assay listed under Homo sapiens, 2.84%; in assay [7] it was 4.25%; in [8], 11.5%; in assay [9] it was -5.52%.

On to `OC(CN(Cc1ccccc1)Cc1ccncc1)c1cccs1` (stereo not given), for which the Percent Effect was 3.55% in [1]; 2.7% in [2]; -2.19% in [3]; 5.24% in assay [4]; 4.79% in the assay with Trypanosoma cruzi; 5.95% in assay [5] (30 µM). In addition, the Percent Effect in assay [5] (33.3 µM) was 25.1%; in assay [6] it was 10.2%; in the assay filed under Homo sapiens, 5.3%; in assay [7] it was 1.07%; in assay [8], 6.17%; in [9], -8.61%.

Take `Cn1cc(-c2cnc(N3CCOCC3)nc2)cc1C(=O)O`: the Percent Effect was -3.79% in [1]; 5.41% in assay [2]; 2.15% in assay [3]; 1.49% in [4]; 5.08% in the assay on Trypanosoma cruzi; 18.3% in assay [5] (33.3 µM). Also, the Percent Effect in [6] was 100% (2×) and 98.7%; in the assay on N/A it was 97.4% and 97.5%; in the assay listed under Homo sapiens it was 5.61%; in assay [7], 5.94%; in assay [8] it was 11%; in assay [9], -7.1%.

For the compound `Cc1ccccc1-c1cncc(C2CCN(C(=O)CN(C)C)CC2)n1`, the Percent Effect is -4.06% in [1]; 6.76% in assay [2]; 14.4% in assay [3]; -6.59% in [4]; -4.74% in the assay with Trypanosoma cruzi; -1.62% in assay [5] (30 µM). Also, the Percent Effect is -8.59% in assay [5] (33.3 µM); 9.83% in [6]; 19.1% in the assay filed under Homo sapiens; 0% in assay [7]; 1.3% in [8]; -14.4% in assay [9].

As for `O=C1CC(c2ccsc2)c2c(n(C3CCOCC3)[nH]c2=O)N1` (stereo not given), the Percent Effect in assay [1] is -5.06%; in assay [2] it was -30.7%; in assay [3], -12.7%; in assay [4] it was 0.762%; in the assay on Trypanosoma cruzi, 2.36%; in assay [5] (30 µM), 2.7%. Further, the Percent Effect is 2.64% in [5] (33.3 µM); 16.4% in [6]; 1.56% in the assay listed under Homo sapiens; 6.35% in assay [7]; 15.4% in assay [8]; -7.86% in assay [9].

For `Cn1cc(CN(Cc2ccccc2)CC(O)c2cccs2)cn1` (stereo not given), the Percent Effect in [1] is -2.22%; in assay [2], 2.7%; in assay [3], -1.93%; in [4], 9.64%; in the assay on Trypanosoma cruzi, 7.14%; in assay [5] (30 µM), 7.03%. The Percent Effect is -1.74% in assay [5] (33.3 µM); 7.81% in assay [6]; 1.28% in the assay listed under Homo sapiens; -1.07% in [7]; -13.6% in assay [8]; -8.54% in assay [9].
